Results filed as inconclusive are left out. Calls of active or inactive are those of the source. Rule for the calls: active = hit-call score of the fitted dose curve at least 0.9, where 1 is the maximum; inconclusive = response in the unintended direction; inactive = score below 0.9.
read-out: alkyl and aryl transferase (GSTA2), GSTA2 (gene 2939); assay: CLD_GSTA2_48hr: CellzDirect (CLD) Gene Expression Assay for alkyl and aryl transferase (GSTA2) at 48 hours (AID 2283708);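 note: active means mRNA induction above DMSO vehicle baseline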
Description: CLD_48hr is a cell-based, multiplexed-readout assay that uses hepatocyte, a human liver primary cell, with measurements taken at 48 hours after chemical dosing in a 96-well plate.CLD_GSTA2_48hr is one of 16 assay component(s) measured or calculated from the CLD_48hr assay. It is designed to make measurements of mRNA induction, a form of inducible reporter, as detected with chemiluminescence signals by Quantitative Nuclease Protection Assay (qNPA) technology.Data from the assay component CLD_GSTA2_48hr was analyzed at the endpoint, CLD_GSTA2_48hr, in the positive analysis fitting direction relative to DMSO as the negative control and baseline of activity. Using a type of inducible reporter, gain-of-signal activity can be used to understand changes in the reporter gene as they relate to the gene GSTA2. Furthermore, this assay endpoint can be referred to as a primary readout. To generalize the intended target to other relatable targets, this assay endpoint is annotated to the transferase intended target family, where subfamily is alkyl and aryl transferase.
Human hepatocyte cultures were treated daily for two consecutive days with fresh dosing solutions containing appropriate concentrations of the 320 ToxCast chemicals (chemical identities were blinded to CellzDirect and other ToxCast collaborators), vehicle control (0.2% DMSO), and positive control inducers as summarized in Table 1. […] These replicate data, coupled with internal replicates designed within the blinded ToxCast chemical library, provided additional data to evaluate interindividual differences between hepatocyte preparations and their potential impact on chemical profiles.Cell morphology and integrity were evaluated using phase-contrast microscopy as an indicator of hepatocyte cell health (Tyson & Green, 1987). Cultures for each treatment group (i.e., media, vehicle [0.2% DMSO], positive control inducers [multiple concentrations], and the ToxCast chemicals [multiple concentrations]) were observed and cell morphology was assessed relative to vehicle control cultures at each harvest time point (0, 6, 24, or 48 h). […] Images were evaluated at the conclusion of the study to assess changes in cell integrity and account for the effects of chemical exposure on uncharacteristic changes in concentration-dependent gene expression profiles. The results from these determinations of apparent cytotoxicity were annotated (yes/no) alongside the corresponding qNPA data for reference.At the conclusion of each treatment period, hepatocyte cultures (96-well) were washed with 1 volume of HBSS, lysed by addition of 25 ul ArrayPlate lysis buffer (HTG, Tucson, AZ), and 70 ul/well of Denaturation Oil, denatured by incubation at 95C for 10 min, and frozen at approximately -70C until analysis by nuclease protection assay (qNPA) (Roberts et al., 2007). For qNPA analysis, cell lysates were thawed at 50C for approximately 30 min, qNPA probes were added, and samples were incubated at 95C for 10 min to begin the detection process by denaturing the target RNA, dissociating the duplexes and secondary structure hybridization. At the conclusion of the hybridization period, S1 nuclease reagent was added to each sample to digest all nonprotected nucleotides at 50C for 60-90 min. At the conclusion of the S1 nuclease digestions, all reactions were stopped by transfer of all the samples to fresh plates containing stop solution and incubated at 95C for 15 min to deactivate the enzyme, dissociate the mRNA/ DNA probe heterodimers, and hydrolyze the resulting single stranded mRNA, leaving a stoichiometric amount of single-stranded DNA nuclease protection probe, unmodified in sequence, as the only intact oligonucleotide left in the sample. Neutralization solution was subsequently applied to cooled (room temperature) plates, and samples were transferred to ArrayPlates for overnight incubations at 50Cto allow probes to be captured onto programmed locations on the ArrayPlates. […]

Row | SMILES | outcome | AC50
1 | COP(=O)(NC(C)=O)SC (stereo not given) | inactive | –
2 | CC(C1CC1)C(O)(Cn1cncn1)c1ccc(Cl)cc1 (stereo not given) | inactive | –
3 | Cc1cc(C2CC2)nc(Nc2ccccc2)n1 | inactive | –
4 | CNC(=O)Oc1cccc2c1OC(C)(C)O2 | inactive | –
5 | COc1ccc(C(=CC(=O)N2CCOCC2)c2ccc(Cl)cc2)cc1OC | – | 32.2 µM (active)
6 | COc1cc(OC)nc(Sc2cccc(Cl)c2C(=O)O)n1 | inactive | –
7 | CC(C)=CC1C(C(=O)OCN2C(=O)C3=C(CCCC3)C2=O)C1(C)C (stereo not given) | inactive | –
8 | CN(C)NC(=O)CCC(=O)O | inactive | –
9 | CCc1cnc(C2=NC(C)(C(C)C)C(=O)N2)c(C(=O)O)c1 (stereo not given) | inactive | –
10 | CCC(CC)Nc1c([N+](=O)[O-])cc(C)c(C)c1[N+](=O)[O-] | inactive | –
11 | Nc1c(Cl)cc([N+](=O)[O-])cc1Cl | inactive | –
12 | CC(C)[C@H](C(=O)O[C@H](C#N)c1cccc(Oc2ccccc2)c1)c1ccc(Cl)cc1 | inactive | –
13 | CCOP(=S)(OCC)Oc1ccc2c(C)c(Cl)c(=O)oc2c1 | inactive | –
14 | C#CCC1=C(C)C(OC(=O)C2C(C=C(C)C)C2(C)C)CC1=O (stereo not given) | inactive | –
15 | S=C1NCCN1 | inactive | –
16 | CCc1cccc(C)c1N(C(=O)CCl)C(C)COC (stereo not given) | inactive | –
17 | CCC(=NOC/C=C/Cl)C1=C(O)CC(C2CCOCC2)CC1=O (stereo not given) | inactive | –
18 | CCOP(=O)(OCC)Oc1cc(C)nc(C(C)C)n1 | inactive | –
19 | CC(=NC#N)N(C)Cc1ccc(Cl)nc1 | inactive | –
20 | C#CC(C)(C)NC(=O)c1cc(Cl)cc(Cl)c1 | inactive | –

Row | SMILES | outcome | AC50
21 | CC1(C(=O)Nc2ccc(O)c(Cl)c2Cl)CCCCC1 | inactive | –
22 | COP(=O)(OC)SCn1c(=O)oc2cc(Cl)cnc21 | inactive | –
23 | CCCCOC(=O)c1ccccc1C(=O)O | inactive | –
24 | COP(=O)(OC)C(O)C(Cl)(Cl)Cl (stereo not given) | inactive | –
25 | CNC(=O)ON=C(C)SC | inactive | –
26 | CSC1=N[C@@](C)(c2ccccc2)C(=O)N1Nc1ccccc1 | inactive | –
27 | CCCCOC(=O)[C@@H](C)Oc1ccc(Oc2ccc(C#N)cc2F)cc1 | inactive | –
28 | CCOP(=S)(OCC)SCCSCC | inactive | –
29 | C=C(C)[C@H]1Cc2c(ccc3c2O[C@@H]2COc4cc(OC)c(OC)cc4[C@@H]2C3=O)O1 | – | 0.66 µM (active)
30 | CCOP(=S)(OCC)Oc1cc(C)nc(C(C)C)n1 | inactive | –
31 | CCc1cccc(CC)c1N(COC)C(=O)CCl | – | 32.1 µM (active)
32 | CC(C)N(C(=O)SCC(Cl)=C(Cl)Cl)C(C)C | inactive | –
33 | CCOP(=S)(Oc1cnc(C(C)(C)C)nc1)OC(C)C (stereo not given) | – | 20 µM (active)
34 | CCCOCC(=Nc1ccc(Cl)cc1C(F)(F)F)n1ccnc1 | – | 20 µM (active)
35 | CNC(=O)ON=C(SC)C(=O)N(C)C | inactive | –
36 | CC1=NNC(=O)N(/N=C/c2cccnc2)C1 | inactive | –
37 | CON=C(C(=O)OC)c1ccccc1CON=C(C)c1cccc(C(F)(F)F)c1 | inactive | –
38 | COc1cccc(C(=O)NN(C(=O)c2cc(C)cc(C)c2)C(C)(C)C)c1C | inactive | –
39 | COP(=O)(OC)OC(Br)C(Cl)(Cl)Br (stereo not given) | inactive | –
40 | N#CSCSC#N | inactive | –

— PubChem BioAssay (EPA / NIEHS)
